# Screening data deposited in PubChem BioAssay by National Center for Advancing Translational Sciences (NCATS).
# Hits are enriched below; roughly 1.5% of the tested compounds scored in any of these assays.
# PINK1 modulator: A Quantitative High throughput Screen to Identify Chemical Modulators of PINK1 Expression | 0.2% of 410,000 active | PINK1 immunofluorescence, high-content cytometry, 24 h | Potency, µM (top dose mostly 76.6 µM), for the others: at the highest dose activation (PINK1 increase), usual class: activators; active = well fitted activation curve with a large enough effect; inconclusive = small, poorly fitted or top-dose-only effect; cell line not stated here; note: potency is the fitted concentration of half-maximal effect; % of control where 0% means no effect; nearly all actives have a fitted effect of over 65% in size
#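 Stable cell line, 250 cells/well, 12 h attachment; compounds pinned at 5 concentrations, 24 h; CCCP control. Fixed with nuclear dye, primary antibodies 12 h at 10 degrees C, secondary plus cell stain; laser-scanning cytometer read.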
# BRCA1 expr up: qHTS Assay to Identify Small Molecule Activators of BRCA1 Expression; MCF7-BRCA1-FFLuc reporter, luminescence, 48 h; response scale: scaled: vehicle 0%, 10 µM genistein 100%; Potency, µM (top dose mostly 46.1 µM), inactives show at the top dose activation, actives largely listed as activators; 1.1% of 380,000 active; note: potency is the fitted concentration of half-maximal effect; nearly all actives have a fitted effect of over 80% in size
#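 48 h compound treatment of MCF7-BRCA1-FFLuc cells (phenol-red free MEM, 37 °C), then 15 min with luciferase substrate and luminescence imaging.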
# TCR act: Activators of T cell receptors: qHTS campaign; primary human leukocytes, anti-CD3, IL-2 HTRF, 48 h; Potency, µM (top dose mostly 9.22 µM), without a hit: top-dose activation of IL-2 secretion, actives largely listed as activators; 330,000 tested, under 10 active; AID 504894, 2011; note: % of control where 0% means no effect
#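 Using a-CD3 beads without co-stimulation, primary human leukocytes were exposed to compounds for 48 hr. An HTRF IL-2 kit measured the cytokine, with europium-to-d2 energy transfer producing emission at 665nm upon 320nm excitation.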
# Akt phos inh: HTS Assay for Inhibitors of Akt Phophorylation: Primary Screen; Neuro2A IGF-stimulated pAkt S473 HTRF, 20 min; active compounds read low; activity change, % for hits at 50 µM; AID 651550, 2012; 0.32% of 360,000 active; in the data active = activity change below about -80%; inconclusive = mostly about -51% to -80%; note: % is set by controls: 0 for no effect and ±100 for the full control effect
#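 Neuro2A cells (4,500/well, DMEM with 0.5% FBS) were treated with compound at a single 50 µM final concentration, stimulated with 6 nM IGF for 20 min at 37 °C, and lysed. Phospho-Akt Ser473 was read by HTRF as 665/615 ratio ×10^4.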
# * = called active by the depositor; i = inactive; ? = inconclusive; / = no result given; [ ] = dose if it differs, or a comment. Unless noted, calls come from the whole dose curve; as a rule, active = well fitted curve in the direction sought with a large enough effect; inconclusive = small, poorly fitted or top-dose-only effect, or another doubt; inactive = no such curve, though single readings can be large; an effect the other way counts as inactive or inconclusive.
SMILES,PINK1 modulator,BRCA1 expr up,TCR act,Akt phos inh
COC(=O)C1CCN(c2csc3ccc(C)cc3c2=O)CC1,1%,/,/,/
CCCC(c1nnnn1CCC(C)C)N1CCC(C(N)=O)CC1 (centres undefined),-2%,1%,1%,i
COc1ccc(CCNC(=O)c2nc(-c3cccs3)no2)cc1OC,-1%,-11%,3%,i
O=C(CNS(=O)(=O)c1ccccc1)N1CCc2ccccc2C1,-2%,11µM*,/,i
Cc1ccc(C(=O)c2cc3ccccc3o2)cc1,0%,?,-1%,i
Cn1nnc2cc(C(=O)Nc3ccccc3)ccc21,5%,7.1µM*,-1%,i
CCCCCC(=O)Nc1ccc2oc(-c3cncc(Br)c3)nc2c1,6%[38.3 µM],53%,/,i
CCn1cnc2cc(NCc3ccc(C)cc3)ccc21,/,3.5µM*,0%,i
Cc1ccc2cc3cc(C(=O)NC4CC4)oc3nc2c1,4%,59%,8%,i
COc1ccc(CCNc2nc(SCc3ccccc3F)nc3ccccc23)cc1OC,5%,/,/,/
Cc1ccc(-n2c(C)nn(CCOc3ccccc3)c2=O)cc1,2%,6.3µM*,-7%,i
O=c1cc(-c2ccccc2)oc2ccc(O)cc12,-2%,2.8µM*,7%,i
O=C(Nc1ccc(OC(F)F)c(Cl)c1)c1cccc(OC(F)F)c1,8%[38.3 µM],19%,2%,/
CC1CCCC(NC(=O)c2ccc3c(c2)OCCO3)C1C (centres undefined),4%,7.1µM*,12%,i
CCCOc1ccc(-c2nc(=S)[nH][nH]2)cc1,-32%[38.3 µM],3.5µM*,8%,i
C1=C(c2ccccc2)Nc2nnnn2C1c1cccs1 (centres undefined),-1%,15%,-3%,-111%*
CCOc1ccc2oc(C(=O)Nc3ccc4c(c3)OCO4)c(C)c2c1,0%,2.8µM*,-7%,i
CCOc1ccc(Cn2c(O)cc(=O)[nH]c2=O)cc1,-2%,-11%,-1%[46.1 µM],-117%*
O=C(c1cccs1)N1CCn2c1nc1ccccc12,0%,2.8µM*,2%,i
Cc1cnc(-n2ncc(C(=O)NCC3CCCN(C)C3)c2C)nc1-c1cccs1 (centres undefined),0%,/,/,/
COc1cccc(OCc2cc(C(=O)NCc3ccccn3)no2)c1,0%,13µM*,-4%,i
O=c1cc(-c2ccccc2)[nH]c2nc3ccccc3n12,11%,-86%,-3%,-107%*
Cc1cc(C(=O)N/N=C/c2cccc([N+](=O)[O-])c2)c(C)n1-c1ccccc1,11%,45%,6%[46.1 µM],i
NC(=Nc1ccccc1)NC(=O)c1nc(Cl)c(N)nc1N,1%,5.6µM*,1%,i
CC(=O)Nc1ccc(NC(=S)NC(=O)/C=C/c2ccco2)cc1,7%,-26%,2%,i
SMILES,PINK1 modulator,BRCA1 expr up,TCR act,Akt phos inh
Cc1ccc(C(=O)OCC(=O)N2CCOCC2)c(C)c1,-1%,47%,-52%,i
COC(=O)c1c(OCCN2CCCCC2)cc(=O)n2c1CCN(Cc1cccc3nccnc13)CC2,0%,/,/,/
CC(=O)N1N=C(c2ccc(C)cc2)CC1c1ccc2c(c1)OCO2 (centres undefined),0%,4.5µM*,3%,i
O=C(Nc1ccc(N2CCCC2)c(Cl)c1)c1ccc(Br)o1,0%[38.3 µM],4µM*,0%,/
O=C(Nc1ccccc1Cl)c1ccccc1Cl,4%[38.3 µM],44%,0%,/
S=C(N/N=C/c1ccc(Br)cc1)N1CCCCC1,2%,8.9µM*,6%,i
COc1cc(Cl)ccc1OCc1cc(C(=O)N2C[C@@H]3CCC[C@H]2C3)no1,0%,?,-4%,i
Cc1cccc(-c2noc(-c3ccccc3C(=O)NCC3CCCO3)n2)c1 (centres undefined),7%,6.3µM*,-7%,i
CCOc1ccc(C(=O)Nc2ccc3c(c2)OCCO3)cc1OC,3%[38.3 µM],10µM*,1%,i
O=C(Nc1ccon1)c1cc2c(s1)CCCCCC2,0%[38.3 µM],10µM*,4%,i
O=C(Nc1ccc(Cl)cc1)C1C2CCCCC21 (centres undefined),-2%,2.2µM*,/,i
COc1ccc(NC(=O)Nc2nnc(C(C)C)s2)cc1,-1%[38.3 µM],10µM*,6%,/
Cc1ccnc(SCC(=O)N2CCc3ccccc32)n1,4%,10µM*,-6%,i
CCCc1cc(C(=O)Nc2cc(C)ccc2O)no1,23%,2.8µM*,-1%,i
Oc1ccc(/C=N/Nc2ccc(C(F)(F)F)cn2)cc1,-1%,6.3µM*,-5%,i
CCc1ccc(NC(=O)CSc2nccn2-c2ccc(F)cc2)cc1,9%,/,/,/
CC(=O)c1ccccc1C(=O)NCC1Cc2cccc(-c3cccnc3)c2O1 (centres undefined),1%,/,/,/
Cc1ncc2c(c1CNC(=O)c1ccsc1)CCN(C(=O)c1c(F)cccc1Cl)C2,0%,/,/,/
Nn1c(SCc2ccccc2)nc2c(cnn2-c2ccccc2)c1=O,1%,3.2µM*,-1%,i
COCC(=O)Nc1cc(C(=O)N2CCN(C3CCCC3)C(=O)C2)c2c(c1)nc(-c1ccncc1)n2C,-1%,/,/,/
COc1ccc(Cc2nc3ccc(C(=O)N(C)Cc4nccn4C)cc3o2)cc1,2%,6%,/,i
COc1ccc(OC)c(CN2CCCC(c3nc(-c4ccncc4)ncc3-c3ccccc3C)C2)c1 (centres undefined),1%,/,/,/
COCCn1c(N)c(NCc2ccccc2)c(=O)n(CC(=O)Nc2cc(C)ccc2C)c1=O,-1%,-31%,5%,-108%*
Cc1ccc(NC(=O)COC(=O)c2ccccc2OCC(=O)Nc2ccc(Br)cc2)c(Br)c1,0%,9%,/,/
CCn1cnc2sc(C(=O)N(Cc3ccc(N(C)C)cc3)Cc3ccco3)c(C)c2c1=O,-2%,-34%,-6%,-109%*
SMILES,PINK1 modulator,BRCA1 expr up,TCR act,Akt phos inh
Cc1cc(C)nc(S[C@H]2C[C@@H](C(=O)N3CCN(c4ccccc4F)CC3)N(Cc3ccccc3F)C2)n1,1%,/,/,/
O=C(NCCN1CCOCC1)c1sc2cc(Cl)ccc2c1Cl,3%,?,1%,i
O=C(O)c1ccc2nc(-c3cc4cccc(O)c4oc3=O)[nH]c2c1,1%,/,/,/
CCOc1cccc(-c2csc(C3COc4ccccc4O3)n2)c1 (centres undefined),?,5µM*,5%[46.1 µM],i
Cc1cc(OCc2cc(C(=O)N(C)CCc3cnn(C)c3)no2)cc(C)c1Cl,0%,10µM*,4%,i
Cc1cc(C(=O)Nc2ccc3[nH]ccc3c2)no1,1%,6.3µM*,1%,i
COc1ccc(C)c2sc(=NC(=O)c3ccccc3)n(C)c12,0%,54%,-2%,i
CCOc1nc(Nc2ccccc2F)nc(OCC)n1,0%,3%,/,i
